An excerpt weighted towards active compounds, which were near 3.8% of everything screened.
Yp Topo-I inh: Y. pestis Topo-I inhibition via cleavage products | activity, % at 10 µM | Y. pestis Topo-I cleavage product accumulation, plate reader | 360,000 tested, 0.064% active; in the data active = activity above about 50%, passing the limit was not always enough
Mtb hypoxia inh: Mtb hypoxia fluorescent reporter inhibition | M. tuberculosis hypoxia-regulated fluorescent reporter, fluorescence | fluorescence inhibition, % (no concentration beside the values) | 300,000 tested, 0.1% active | AID 1159583; in the data active = fluorescence inhibition mostly above about 23%, no sharp cut-off; inactive = mostly below about 17%
Mtb FBA inh: Mtb fructose-bisphosphate aldolase inhibition; P9WQA3; purified M. tuberculosis FBA, fluorescence read-out; inhibition, % at 1 µM; 360,000 tested, 2.3% active; AID 588726; in the data active = inhibition above about 27%;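 note: 0% = vehicle and 100% = reference inhibitor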
GDH-TPI counter: inhibits GDH-TPI coupling enzymes, artifact for Mtb FBA screen | GDH-TPI coupled enzyme counterscreen, NADH absorbance | inhibition, % at 4.8 µM | 360,000 tested, 1.2% active; in the data active = inhibition above about 30%;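 note: 0% = DMSO wells and 100% = wells lacking the enzyme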
PrPC surface inh: reduces human prion protein on the cell surface; P04156; cell surface PrPC, TR-FRET read-out; inhibition, % at 13.8 µM; 370,000 tested, 0.43% active; AID 720596; in the data active = inhibition above about 24%; note: 0% = median of the test wells and 100% = reference compound wells
PrP 5UTR inh: suppresses PrP 5' UTR mRNA reporter expression. cell-based PrP 5' UTR mRNA reporter, plate reader. 340,000 tested, 0.35% active. AID 488862. inhibition, % (no concentration beside the values); in the data active = inhibition above about 52%; note: 0 = median of the neutral control wells
PrPC confirm: confirmation of inhibitors of cell surface human prion protein | cell surface PrPC level, TR-FRET | inhibition, % at 13.8 µM | 1,500 tested, 65% active | shares compounds with PrPC surface inh | AID 743200; in the data active = inhibition above about 25%
LD9 cytotox: LD9 cell cytotoxicity, PrPc inhibitor counter-screen | 1,500 tested, 29% active | inhibition, % at 13.8 µM | LD9 cells cytotoxicity, luminescence viability | shares compounds with PrPC surface inh; in the data active = inhibition above about 9.5%
Active calls of the source: *; nt = no result shown.

SMILES	Yp Topo-I inh	Mtb hypoxia inh	Mtb FBA inh	GDH-TPI counter	PrPC surface inh	PrP 5UTR inh	PrPC confirm	LD9 cytotox
CCN1C(=S)NC(CCc2ccccc2)C(C(=O)OC)C1C (stereo unspecified)	nt	8	nt	nt	nt	nt	nt	nt
N=C1C(c2nc3ccccc3s2)=C(O)CN1NC(=O)c1c[nH]c2ccccc12	-4	nt	3	11	26*	-7	34*	6
CN1/C(=C\C(=S)NC(=O)c2cccc(Br)c2)C(C)(C)c2ccccc21	22	-4	-12	8	25*	-18	30*	16*
CCCCC(=O)NC(c1ccccc1Cl)c1ccc2cccnc2c1O (stereo unspecified)	-1	nt	-6	-4	39*	2	32*	30*
Cc1cc(-c2n[nH]c(=S)n2N=Cc2cccc([N+](=O)[O-])c2)n[nH]1	nt	3	nt	nt	nt	nt	nt	nt
COc1ccc(C=NNC(=O)c2ccc(Br)cc2)cc1CN1CCOCC1	nt	7	nt	nt	nt	nt	nt	nt
CN1CCC(=O)N(C(CSc2ccccc2)Cc2ccccc2)CC1 (stereo unspecified)	nt	19	nt	nt	nt	nt	nt	nt
Cc1cc(C)cc(CC(Cc2nc3ccccc3[nH]2)c2nc3ccccc3[nH]2)c1 (stereo unspecified)	16	-5	0	11	28*	-5	30*	1
O=C(Nc1nc(-c2ccccn2)cs1)c1ccc(F)c(S(=O)(=O)N2CCOCC2)c1	-5	6	0	20	27*	42	33*	18*
CCOC(=O)C(C)Sc1nc2c(c(-c3cccs3)c1C#N)CCC2 (stereo unspecified)	37	14	4	8	65*	-10	76*	-4
Cc1ccnc(NS(=O)(=O)c2ccc(NC(=O)C=Cc3cccs3)cc2)n1	nt	10	nt	nt	nt	nt	nt	nt
O=C(c1cc(C2CC2)nc2ccc(Br)cc12)N1N=C(C(F)F)CC1(O)C(F)F (stereo unspecified)	-5	3	-2	11	31*	-21	21	1
O=C(O)COc1c(-c2ccc(Cl)cc2)oc2ccccc2c1=O	3	2	7	8	-1	-9	nt	nt
CCC(C)n1ncn(-c2ccc(N3CCN(c4ccc(O)cc4)CC3)cc2)c1=O (stereo unspecified)	-2	0	-3	-1	25*	-2	30*	-8
CCOC(=O)CSc1nc(CC)nc2ccccc12	10	10	-2	5	106*	-54	121*	-8
O=C(O)c1cc(-c2cccnc2)nc2ccc(Br)cc12	-9	2	3	4	45*	-6	61*	-6
CC(NC1CCCCC1)C(O)C12CC3CC(CC(C3)C1)C2 (stereo unspecified)	-1	6	1	17	36*	-35	28*	2
Cc1cc(C(F)(F)F)c2c(=O)[nH]c(=O)n(Cc3ccccc3)c2n1	1	1	-1	4	4	0	nt	nt
CCC1(c2ccc(Cl)cc2)NC(=S)N(c2ccccc2)N1 (stereo unspecified)	-12	14	3	4	-6	-16	nt	nt
CCC(C)NC(=O)C(NS(=O)(=O)c1ccc2c(c1)c(=O)n(C)c(=O)n2C)c1ccccc1 (stereo unspecified)	3	-3	3	-4	42*	-14	8	-1
O=C1CCCN1C(=O)CSc1ccc2ccccc2n1	-1	11	3	0	41*	-21	52*	1
COc1ccccc1N(C(=O)c1ccncc1)c1nc(-c2ccc([N+](=O)[O-])cc2)cs1	-5	2	0	22	26*	-18	38*	-3
COc1ccc2[nH]c(C(=O)Nc3ccc(C)c(F)c3)cc2c1	-8	7	4	6	39*	-38	99*	5
COC(=O)C1=C(c2cccc(OC)c2OC)CC2CCC1N2C(=O)NC(C)C (stereo unspecified)	nt	11	nt	nt	nt	nt	nt	nt
CC(C)(C)C1CCC(=O)N(CCC(Sc2ccccc2)c2ccccc2)CC1 (stereo unspecified)	nt	18	nt	nt	nt	nt	nt	nt
SMILES	Yp Topo-I inh	Mtb hypoxia inh	Mtb FBA inh	GDH-TPI counter	PrPC surface inh	PrP 5UTR inh	PrPC confirm	LD9 cytotox
Cc1ccc(S(=O)(=O)CC(CN2CCOCC2)N2CCOCC2)cc1 (stereo unspecified)	-1	10	-3	7	4	-7	nt	nt
Cc1cc(O)c(C(C)C)cc1C1(c2cc(C(C)C)c(O)cc2C)OC(=O)c2ccccc21	1	nt	-3	9	25*	-18	16	-7
Cc1c(OCC(=O)NCCCN2CCOCC2)ccc2c3c(c(=O)oc12)CCC3	-3	-2	15	-3	5	-9	nt	nt
CC12CC[C@H]3[C@@H](CCC4(O)C[C@H](O)CCC34C=NNC(=O)Cc3ccccc3)C1(O)CCC2C1=CC(=O)OC1 (stereo partly specified)	nt	0	nt	nt	nt	nt	nt	nt
C(=N\Nc1nc2ccccc2[nH]1)/c1c[nH]c2ccccc12	-19	nt	0	19	33*	-67	5	4
CC1CC(C)C(=NNC(N)=O)C(C(O)CC2CCC(=O)NC2=O)C1 (stereo unspecified)	-3	16	4	1	84*	-14	43*	15*
COc1cc(NS(=O)(=O)c2ccc(C)cc2)c2ncccc2c1	20	8	13	0	51*	5	51*	69*
C1=C(CCNc2ncnc3c2[nH]c2ccccc23)CCCC1	-14	4	5	9	40*	-41	40*	22*
COc1ccc2oc(C(=O)NCC3CCCO3)c(C)c2c1 (stereo unspecified)	-4	14	25	3	4	-73	nt	nt
CNCC1Oc2c(NS(=O)(=O)c3cccs3)cccc2C(=O)N(C(C)CO)CC1C (stereo unspecified)	nt	4	nt	nt	nt	nt	nt	nt
O=C(NN=Cc1ccc(O)c(O)c1)c1cccc(S(=O)(=O)N2CCCC2)c1	nt	6	nt	nt	nt	nt	nt	nt
COc1ccc(C=NNC(=O)c2ccccc2O)cc1CSc1ccccn1	nt	2	nt	nt	nt	nt	nt	nt
CCOc1ccc(/C(O)=C2/C(=O)C(=O)N(c3ccccn3)C2c2ccc(F)cc2)c(C)c1 (stereo unspecified)	5	11	0	18	29*	-11	63*	-6
Cc1cc2ccccc2n1CCNC(=O)Cc1ccccc1	5	-4	3	4	27*	-8	14	-4
OCCC1CC(O)C(O)[C@]2(CCc3ccccc3O2)O1 (stereo partly specified)	nt	-1	nt	nt	nt	nt	nt	nt
COCc1c(C(=O)NN=CC2CC=CCC2)nnn1-c1nonc1N (stereo unspecified)	nt	3	nt	nt	nt	nt	nt	nt
CCCc1cc(=O)n2[nH]c(SCc3ccc(Cl)cc3)nc2n1	-7	-14	4	4	0	-5	nt	nt
COc1cc2cc(C)c(SCC(=O)N3CCOCC3)nc2cc1OC	12	-9	2	24	-2	-14	nt	nt
CNC(=O)OCc1nc(SSC(C)(C)C)n(C)c1COC(=O)NC	5	nt	-5	-6	50*	-20	23	92*
CC(C)(C)c1ccc(C=NN2C(=O)CSC2=S)cc1	nt	18	nt	nt	nt	nt	nt	nt

Assay outcomes from PubChem BioAssay.
